Each structure is given as a SMILES string. Activity calls are given as the source filed them. The calls were made as follows, unless noted: active = hit-call score of the fitted dose curve at least 0.9, where 1 is the maximum; inactive = score below 0.9.

Read-out in experiment [1]: Protein phosphatase 2A (PPP2R4), PTPA (gene 5524)
Nature of the experiment: LTEA_HepaRG_PPP2R4: Life Technologies and Expression Analysis (LTEA) Assay for Protein phosphatase 2A (PPP2R4) using HepaRG (AID 2283522). The settings on record: mRNA level, 48 h; actives raise or lower the signal. In a few lines:
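Cells were plated, cultured 48 h, switched to serum-free induction medium, then dosed for 48 h (8 points, max 100 uM, 0.5% DMSO). RNA was isolated and PPP2R4 expression measured by TaqMan qRT-PCR.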

Read-out in experiment [2]: Phosphatase and tensin (PTEN), PTEN (gene 5728)
Nature of the experiment: LTEA_HepaRG_PTEN: Life Technologies and Expression Analysis (LTEA) Assay for Phosphatase and tensin (PTEN) using HepaRG (AID 2283523). Conditions: mRNA level, 48 h; actives raise or lower the signal. Summed up:
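HepaRG, 48 h exposure, 8-pt half-log series from 100 uM top, 0.5% DMSO vehicle, duplicates. Readout: Fluidigm qRT-PCR of PTEN transcript; housekeeping normalization (ACTB, GAPDH, POLR2A). Gain or loss fitted relative to DMSO baseline.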

Read-out in experiment [3]: solute carrier (SLC22A1), SLC22A1 (gene 6580)
Description: LTEA_HepaRG_SLC22A1: Life Technologies and Expression Analysis (LTEA) Assay for solute carrier (SLC22A1) using HepaRG (AID 2283524). The settings on record: mRNA level, 48 h; actives raise or lower the signal. In a few lines:
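qRT-PCR readout (TaqMan, Fluidigm arrays) of SLC22A1 transcript, normalized to three housekeeping genes; bidirectional curve fit relative to 0.5% DMSO vehicle. Differentiated human HepaRG cells, 48 h chemical exposure, top concentration 100 uM, half-log steps, eight points.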

Read-out in experiment [4]: Pyruvate Dehydrogenase Kinase 4 (PDK4), PDK4 (gene 5166)
Nature of the experiment: LTEA_HepaRG_PDK4: Life Technologies and Expression Analysis (LTEA) Assay for Pyruvate Dehydrogenase Kinase 4 (PDK4) using HepaRG (AID 2283525). The settings on record: mRNA level, 48 h; actives raise or lower the signal. Summed up: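 HepaRG (human liver line), 48 h chemical exposure, 8-pt half-log CRC top 100 uM, 0.5% DMSO vehicle, duplicates. Readout: TaqMan qRT-PCR of PDK4 mRNA, housekeeping-normalized; gain/loss fit relative to DMSO baseline.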

Read-out in experiment [5]: NAD(P)H dehydrogenase [quinone] 1 (NQO1), NQO1 (gene 1728)
Nature of the experiment: LTEA_HepaRG_NQO1: Life Technologies and Expression Analysis (LTEA) Assay for NAD(P)H dehydrogenase [quinone] 1 (NQO1) using HepaRG (AID 2283526). The settings on record: mRNA level, 48 h; actives raise or lower the signal. Summed up:
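Transcript induction or suppression is quantified by qRT-PCR in human HepaRG liver cells dosed for 48 hours. Eight half-log concentrations topping at 100 uM are used, with 0.5% DMSO as vehicle and baseline.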

Read-out in experiment [6]: Nuclear factor erythroid 2-related factor 2 (Homo sapiens) (UniProt Q16236)
Description: LTEA_HepaRG_NFE2L2: Life Technologies and Expression Analysis (LTEA) Assay for Nuclear factor erythroid 2-related factor 2 (NFE2L2) Transcription Factor using HepaRG (AID 2283527).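 Also: TaqMan qRT-PCR transcript level normalised to ACTB GAPDH and POLR2A housekeeping genes.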 Conditions: mRNA level, 48 h; actives raise or lower the signal. In a few lines: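 HepaRG, 48 h dosing, 8-pt half-log series from 100 uM in 0.5% DMSO, duplicates. Read-out: NFE2L2 mRNA by qRT-PCR (ACTB/GAPDH/POLR2A normalization). Bidirectional curve fit vs DMSO baseline.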

Read-out in experiment [7]: succinate dehydrogenase complex iron sulfur subunit B (SDHB), SDHB (gene 6390)
Description: LTEA_HepaRG_SDHB: Life Technologies and Expression Analysis (LTEA) Assay for succinate dehydrogenase complex iron sulfur subunit B (SDHB) using HepaRG (AID 2283528). Conditions: mRNA level, 48 h; actives raise or lower the signal. In a few lines: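 A human HepaRG culture in serum-free induction medium received test chemicals for 48 h over an eight-point range capped at 100 uM. SDHB expression change was quantified by qRT-PCR.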

Read-out in experiment [8]: Signal transducer and activator of transcription 3 (Homo sapiens) (UniProt P40763)
Nature of the experiment: LTEA_HepaRG_STAT3: Life Technologies and Expression Analysis (LTEA) Assay for Signal transducer and activator of transcription (STAT3) using HepaRG (AID 2283529). Conditions: mRNA level, 48 h; actives raise or lower the signal. In a few lines:
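HepaRG, 48 h exposure, 8-pt half-log series (top 100 uM), 0.5% DMSO vehicle, duplicates. Readout: STAT3 transcript by Fluidigm qRT-PCR, housekeeping-normalized; bidirectional fit vs DMSO baseline.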

Read-out in experiment [9]: solute carrier (SLCO1B1), SLCO1B1 (gene 10599)
Description: LTEA_HepaRG_SLCO1B1: Life Technologies and Expression Analysis (LTEA) Assay for solute carrier (SLCO1B1) using HepaRG (AID 2283530). Conditions: mRNA level, 48 h; actives raise or lower the signal. Summed up:
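Differentiated human HepaRG cells, plated 48 h, switched to serum-free induction medium and exposed in duplicate for 48 h to 8 half-log concentrations (top 100 uM) in 0.5% DMSO. SLCO1B1 mRNA by TaqMan qRT-PCR, normalized to ACTB/GAPDH/POLR2A.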

Read-out in experiment [10]: sulfotransferase 2A1 (SULT2A1), SULT2A1 (gene 6822)
Description: LTEA_HepaRG_SULT2A1: Life Technologies and Expression Analysis (LTEA) Assay for sulfotransferase 2A1 (SULT2A1) using HepaRG (AID 2283531). The settings on record: mRNA level, 48 h; actives raise or lower the signal. In a few lines:
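Differentiated human HepaRG cells in serum-free induction medium were exposed for 48 h to eight half-log concentrations (top 100 uM, 0.5% DMSO). SULT2A1 mRNA was measured by qRT-PCR, normalized to ACTB, GAPDH and POLR2A, and fitted bidirectionally against DMSO.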

Read-out in experiment [11]: Transforming Growth Factor (TGFA), TGFA (gene 7039)
Nature of the experiment: LTEA_HepaRG_TGFA: Life Technologies and Expression Analysis (LTEA) Assay for Transforming Growth Factor (TGFA) using HepaRG (AID 2283532). Conditions: mRNA level, 48 h; actives raise or lower the signal. Summed up: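 qRT-PCR read-out of TGFA transcript, normalized to three housekeeping genes, fitted bidirectionally against 0.5% DMSO baseline. Human HepaRG cultures received chemicals for 48 h at eight half-log concentrations, top 100 uM.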

Read-out in experiment [12]: Transforming Growth Factor (TGFB1), TGFB1 (gene 7040)
Description: LTEA_HepaRG_TGFB1: Life Technologies and Expression Analysis (LTEA) Assay for Transforming Growth Factor (TGFB1) Transporter using HepaRG (AID 2283533). Conditions: mRNA level, 48 h; actives raise or lower the signal. In a few lines: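 Differentiated human HepaRG cells in serum-free induction medium were exposed in duplicate for 48 h to eight concentrations (top 100 uM, half-log steps, 0.5% DMSO). TGFB1 mRNA was quantified by qRT-PCR, normalized to ACTB, GAPDH, POLR2A, and fitted bidirectionally against DMSO.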

Read-out in another experiment: TIMP1, TIMP1 (gene 7076)
Description: LTEA_HepaRG_TIMP1: Life Technologies and Expression Analysis (LTEA) Assay for TIMP1 using HepaRG (AID 2283534). The settings on record: mRNA level, 48 h; actives raise or lower the signal. In a few lines:
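Differentiated human HepaRG cells in serum-free induction medium were exposed 48 h to chemicals (8 half-log concentrations, top 100 uM, 0.5% DMSO). TIMP1 mRNA was quantified by TaqMan qRT-PCR, normalized to ACTB/GAPDH/POLR2A; bidirectional fit versus DMSO.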

Read-out in experiment [13]: Tumor necrosis factor receptor 1 (TNFRSF1A), TNFRSF1A (gene 7132)
Description: LTEA_HepaRG_TNFRSF1A: Life Technologies and Expression Analysis (LTEA) Assay for Tumor necrosis factor receptor 1 (TNFRSF1A) using HepaRG (AID 2283535). Conditions: mRNA level, 48 h; actives raise or lower the signal. Summed up:
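Differentiated human HepaRG cells were exposed in duplicate for 48 h in serum-free induction medium to eight concentrations (top 100 uM, half-log steps, 0.5% DMSO). TNFRSF1A mRNA was quantified by qRT-PCR, normalized to ACTB, GAPDH and POLR2A, then fitted bidirectionally against DMSO.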

Read-out in experiment [14]: Thyroid Hormone Responsive (THRSP), THRSP (gene 7069)
Nature of the experiment: LTEA_HepaRG_THRSP: Life Technologies and Expression Analysis (LTEA) Assay for Thyroid Hormone Responsive (THRSP) using HepaRG (AID 2283536). The settings on record: mRNA level, 48 h; actives raise or lower the signal. Summed up: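 qRT-PCR read-out (Fluidigm TaqMan), housekeeping-normalized (ACTB/GAPDH/POLR2A). HepaRG, 48 h chemical exposure, 8-pt half-log series from 100 uM in 0.5% DMSO, duplicates. Bidirectional curve fit vs 0.5% DMSO baseline.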

Read-out in experiment [15]: UDP glucuronosyltransferase (UGT1A1), UGT1A1 (gene 54658)
Nature of the experiment: LTEA_HepaRG_UGT1A1: Life Technologies and Expression Analysis (LTEA) Assay for UDP glucuronosyltransferase (UGT1A1) using HepaRG (AID 2283538). Conditions: mRNA level, 48 h; actives raise or lower the signal. In a few lines:
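Cells are plated, cultured 48 h, switched to serum-free induction medium, then dosed 48 h at eight concentrations (max 100 uM, 0.5% DMSO). RNA is isolated and UGT1A1 expression measured by qRT-PCR; changes versus DMSO are fitted in both directions.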

Read-out in experiment [16]: UDP glucuronosyltransferase (UGT1A6), UGT1A6 (gene 54578)
Description: LTEA_HepaRG_UGT1A6: Life Technologies and Expression Analysis (LTEA) Assay for UDP glucuronosyltransferase (UGT1A6) using HepaRG (AID 2283539). The settings on record: mRNA level, 48 h; actives raise or lower the signal. Summed up: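 Human HepaRG cells were dosed for 48 h in serum-free induction medium with 0.5% DMSO vehicle, eight-point half-log series from 100 uM, in duplicate. UGT1A6 mRNA was measured by qRT-PCR, normalized to ACTB, GAPDH, POLR2A, and fitted bidirectionally against DMSO.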

Read-out in experiment [17]: X-box binding protein 1 (XBP1), XBP1 (gene 7494)
Description: LTEA_HepaRG_XBP1: Life Technologies and Expression Analysis (LTEA) Assay for X-box binding protein 1 (XBP1) using HepaRG (AID 2283540). Conditions: mRNA level, 48 h; actives raise or lower the signal. Summed up: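 Differentiated human HepaRG cells in serum-free induction medium were exposed in duplicate for 48 h to eight half-log concentrations up to 100 uM in 0.5% DMSO. XBP1 mRNA was quantified by qRT-PCR, normalised to ACTB, GAPDH and POLR2A, with bidirectional fitting against DMSO.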

The nature of experiment [18]: LTEA_HepaRG_LDH_cytotoxicity: Cytotoxicity Assessment in the Life Technologies and Expression Analysis (LTEA) Assay (AID 2283563; active = hit-call score of the fitted dose curve at least 0.9, where 1 is the maximum;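 as to AC50: LDH activity released into spent culture medium as a marker of cell death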). Summed up:
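Differentiated human HepaRG cells, plated 48 h beforehand, were switched to serum-free induction medium and exposed for 48 h to eight half-log concentrations (top 100 uM) in 0.5% DMSO. LDH was measured in spent medium; activity was fitted relative to DMSO vehicle.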

Sequence of Nuclear factor erythroid 2-related factor 2 (Homo sapiens) (Q16236 whole entry, looked up): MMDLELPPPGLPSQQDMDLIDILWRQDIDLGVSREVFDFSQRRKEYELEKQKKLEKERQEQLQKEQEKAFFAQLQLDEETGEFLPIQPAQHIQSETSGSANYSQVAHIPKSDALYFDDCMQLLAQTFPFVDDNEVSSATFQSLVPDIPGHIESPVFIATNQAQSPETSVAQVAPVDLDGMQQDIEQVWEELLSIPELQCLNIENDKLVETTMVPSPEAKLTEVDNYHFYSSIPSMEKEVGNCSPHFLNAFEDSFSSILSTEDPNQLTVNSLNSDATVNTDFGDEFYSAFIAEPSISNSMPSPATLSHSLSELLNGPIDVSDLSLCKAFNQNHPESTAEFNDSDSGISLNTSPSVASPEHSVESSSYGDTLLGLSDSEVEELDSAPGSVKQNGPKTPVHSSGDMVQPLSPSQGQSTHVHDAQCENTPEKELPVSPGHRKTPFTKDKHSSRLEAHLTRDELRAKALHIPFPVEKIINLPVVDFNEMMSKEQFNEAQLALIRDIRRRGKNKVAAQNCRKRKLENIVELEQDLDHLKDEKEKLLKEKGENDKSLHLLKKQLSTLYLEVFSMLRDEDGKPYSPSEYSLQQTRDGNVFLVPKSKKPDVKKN
Sequence of Signal transducer and activator of transcription 3 (Homo sapiens) (P40763 whole entry, looked up): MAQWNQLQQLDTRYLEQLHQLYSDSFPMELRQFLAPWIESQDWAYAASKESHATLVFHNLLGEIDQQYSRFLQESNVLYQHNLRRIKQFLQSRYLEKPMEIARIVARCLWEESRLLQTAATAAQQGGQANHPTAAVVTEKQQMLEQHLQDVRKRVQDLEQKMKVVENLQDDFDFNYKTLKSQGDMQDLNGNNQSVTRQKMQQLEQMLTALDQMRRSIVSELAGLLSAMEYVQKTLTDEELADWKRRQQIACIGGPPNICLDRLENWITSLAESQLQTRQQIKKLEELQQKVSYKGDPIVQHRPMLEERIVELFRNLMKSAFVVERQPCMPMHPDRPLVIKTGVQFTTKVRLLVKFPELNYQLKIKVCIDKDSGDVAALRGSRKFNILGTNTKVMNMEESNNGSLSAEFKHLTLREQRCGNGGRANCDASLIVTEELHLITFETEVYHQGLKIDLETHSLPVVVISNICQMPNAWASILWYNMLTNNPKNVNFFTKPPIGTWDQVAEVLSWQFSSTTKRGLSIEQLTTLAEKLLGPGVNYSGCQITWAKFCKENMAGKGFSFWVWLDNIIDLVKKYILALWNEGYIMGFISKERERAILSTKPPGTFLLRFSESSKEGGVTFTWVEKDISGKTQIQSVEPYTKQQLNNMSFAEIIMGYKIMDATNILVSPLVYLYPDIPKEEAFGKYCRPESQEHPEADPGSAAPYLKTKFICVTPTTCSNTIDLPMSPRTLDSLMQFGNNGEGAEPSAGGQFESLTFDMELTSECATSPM

As to `COP(=O)(OC)SCn1c(=O)oc2cc(Cl)cnc21`, the outcome in [1], in [2], in experiment [4], in experiment [5], in [6] and in experiment [7] was inactive. For the same compound, the outcome is “inactive” in experiment [8]; “inactive” in experiment [9]; “inactive” in experiment [10]; “inactive” in experiment [11]; “inactive” in experiment [12]; “inactive” in the experiment with TIMP1, TIMP1 (gene 7076). Besides, the outcome in experiment [17] was inactive. For the same compound, the AC50 (in general, the concentration at which the activity in the assay is half-maximal) in experiment [3] is 50 µM (active); in experiment [13] it was 0.262 µM (active); in experiment [14], 73.4 µM (active); in experiment [15] it was 9.92 µM (active); in [16], 9.92 µM (active); in [18] it was 74.2 µM (active).
As to `CNC(=O)ON=C(C)SC`, the result in experiment [1], in experiment [2], in experiment [3], in [4], in [5] and in [6] was inactive. In addition, the result in [7], in [8], in experiment [9], in [10], in [11] and in experiment [12] was inactive. Further, the outcome with TIMP1, TIMP1 (gene 7076) was “inactive”; in experiment [13], “inactive”; in experiment [14], “inactive”; in experiment [15] it was “inactive”; in experiment [16], “inactive”; in experiment [17], “inactive”. In addition, the result in experiment [18] was inactive.
`CN(C)NC(=O)CCC(=O)O`: the compound was classed as inactive in [1], in experiment [2], in experiment [3], in experiment [4], in experiment [5] and in experiment [6]. The call in experiment [7], in [8], in experiment [9], in experiment [10], in experiment [11] and in [12] was inactive. In addition, the outcome in the experiment with TIMP1, TIMP1 (gene 7076) was “inactive”; in experiment [13] it was “inactive”; in experiment [14] it was “inactive”; in [15] it was “inactive”; in experiment [16], “inactive”; in experiment [17] it was “inactive”. In [18], the result was inactive.
For `COc1cccc(C(=O)NN(C(=O)c2cc(C)cc(C)c2)C(C)(C)C)c1C`, the result in experiment [1], in experiment [2], in [5], in experiment [6], in [7] and in experiment [9] was inactive. In addition, the outcome in experiment [11] is “inactive”; in experiment [12] it was “inactive”; with TIMP1, TIMP1 (gene 7076) it was “inactive”; in experiment [13], “inactive”; in [16], “inactive”; in [17], “inactive”. The call in [18] was inactive. Further, the AC50 in [4] is 69.7 µM (active); in [8] it was 5.4 µM (active); in [10], 32.5 µM (active); in experiment [14], 12.2 µM (active); in [15], 2.32 µM (active).

Values taken from PubChem BioAssay (EPA / NIEHS).
